Source: PubChem BioAssay AID1159580 (chemical genetic matrix, 2015)
Where “and” joins values, the source holds several entries; their conditions need not be identical. Equal entries are not always repeated. Screen size: about 5,500 compounds; about 2,000 (36%) were called active. About 18% were inconclusive and are not listed. Rule as the data show it: active = normalized growth mostly below about 0.91 (no sharp cut-off); inconclusive = no clear call, values can overlap the other calls; inactive = mostly above about 0.92. Some of the results follow.

Assay: chemical genetic growth profiling, strain panel (AID 1159580);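 also: tested at 20 µM; growth read once vehicle control cultures reached saturation at 30 °C; 1 = growth at the plate median or of vehicle wells; lower values mean less growth of the strain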
Settings: growth OD

Measured: normalized growth

CCCn1c(=O)c2[nH]c(C3CCCC3)nc2n(CCC)c1=O
inactive: S. cerevisiae deletion strains, locus YJR043C, strain POL32, hits give low values 0.989 | S. cerevisiae deletion strains, locus YJR075W, strain HOC1, hits give low values 0.968 and 0.985 | S. cerevisiae deletion strains, locus YKL009W, strain mrt4, hits give low values 0.966 | S. cerevisiae deletion strains, locus YKL068W, hits give low values 0.965 | S. cerevisiae deletion strains, locus YKL085W, strain MDH1 (second series), hits give low values 0.994 | S. cerevisiae deletion strains, locus YKL085W, strain MDH1, hits give low values 0.994 | S. cerevisiae deletion strains, locus YKL160W, strain elf1, hits give low values 0.996 | S. cerevisiae deletion strains, locus YKL190W, strain CNB1, hits give low values 0.981 | S. cerevisiae deletion strains, locus YKR001C, strain vps1, hits give low values 0.964 | S. cerevisiae deletion strains, locus YKR026C, strain gcn3, hits give low values 0.998 | S. cerevisiae deletion strains, locus YKR091W, strain srl3, hits give low values 0.982 | S. cerevisiae deletion strains, locus YLL001W, strain dnm1, hits give low values 0.986 | S. cerevisiae deletion strains, locus YLL026W, hits give low values 0.974 | S. cerevisiae deletion strains, locus YLL041C, strain sdh2, hits give low values 0.979 | S. cerevisiae deletion strains, locus YLR027C, strain aat2, hits give low values 0.987 | S. cerevisiae deletion strains, locus YLR039C, strain RIC1, hits give low values 0.881 | S. cerevisiae deletion strains, locus YLR058C, strain SHM2, hits give low values 0.982 | S. cerevisiae deletion strains, locus YLR102C, strain apc9, hits give low values 0.957 | S. cerevisiae deletion strains, locus YLR221C, strain rsa3, hits give low values 1 | S. cerevisiae deletion strains, locus YLR258W, strain gsy2, hits give low values 0.963 | S. cerevisiae deletion strains, locus YLR262C, strain YPT6 (second series), hits give low values 0.965 | S. cerevisiae deletion strains, locus YLR262C, strain YPT6, hits give low values 0.854 | S. cerevisiae deletion strains, locus YLR268W, strain sec22, hits give low values 0.957 | S. cerevisiae deletion strains, locus YLR320W, strain mms22, hits give low values 0.974 | S. cerevisiae deletion strains, locus YLR330W, strain CHS5, hits give low values 0.98 | S. cerevisiae deletion strains, locus YLR342W, strain FKS1 (second series), hits give low values 0.979 | S. cerevisiae deletion strains, locus YLR342W, strain FKS1, hits give low values 0.987 | S. cerevisiae deletion strains, locus YLR357W, strain rsc2, hits give low values 0.986 | S. cerevisiae deletion strains, locus YLR370C, strain arc18, hits give low values 0.986 | S. cerevisiae deletion strains, locus YLR371W, strain rom2, hits give low values 0.951 | S. cerevisiae deletion strains, locus YLR384C, strain iki3, hits give low values 0.995 | S. cerevisiae deletion strains, locus YLR418C, strain cdc73, hits give low values 1.01 | S. cerevisiae deletion strains, locus YML016C, strain PPZ1, hits give low values 0.992 | S. cerevisiae deletion strains, locus YML032C, strain rad52, hits give low values 0.959 | S. cerevisiae deletion strains, locus YML120C, strain ndi1, hits give low values 0.997 | S. cerevisiae deletion strains, locus YML124C, strain tub3, hits give low values 0.972 | S. cerevisiae deletion strains, locus YMR058W, strain fet3, hits give low values 1 | S. cerevisiae deletion strains, locus YMR078C, strain ctf18, hits give low values 0.972 | S. cerevisiae deletion strains, locus YMR125W, strain sto1, hits give low values 0.994 | S. cerevisiae deletion strains, locus YMR129W, hits give low values 0.968 | S. cerevisiae deletion strains, locus YMR205C, strain PFK2, hits give low values 0.967 | S. cerevisiae deletion strains, locus YMR223W, strain ubp8, hits give low values 0.97 | S. cerevisiae deletion strains, locus YMR231W, strain pep5, hits give low values 0.994 | S. cerevisiae deletion strains, locus YMR263W, strain SAP30, hits give low values 0.993 | S. cerevisiae deletion strains, locus YMR307W, strain GAS1, hits give low values 0.947 | S. cerevisiae deletion strains, locus YNL067W, strain RPL9B, hits give low values 0.986 | S. cerevisiae deletion strains, locus YNL071W, strain lat1, hits give low values 0.997 | S. cerevisiae deletion strains, locus YNL128W, strain TEP1, hits give low values 1 | S. cerevisiae deletion strains, locus YNL153C, strain GIM3, hits give low values 0.998 and 0.965 | S. cerevisiae deletion strains, locus YNL175C, strain NOP13, hits give low values 0.977 | S. cerevisiae deletion strains, locus YNL197C, strain WHI3, hits give low values 0.976 | S. cerevisiae deletion strains, locus YNL209W, strain ssb2, hits give low values 0.994 | S. cerevisiae deletion strains, locus YNL224C, strain SQS1, hits give low values 0.975 | S. cerevisiae deletion strains, locus YNL233W, strain BNI4, hits give low values 0.991 | S. cerevisiae deletion strains, locus YNL248C, strain rpa49, hits give low values 0.992 | S. cerevisiae deletion strains, locus YNL250W, strain rad50, hits give low values 0.973 | S. cerevisiae deletion strains, locus YNL271C, strain bni1, hits give low values 0.974 | S. cerevisiae deletion strains, locus YNL298W, strain CLA4, hits give low values 0.972 | S. cerevisiae deletion strains, locus YNL307C, strain MCK1, hits give low values 0.97 | S. cerevisiae deletion strains, locus YNL322C, strain KRE1 (second series), hits give low values 0.986 | S. cerevisiae deletion strains, locus YNL322C, strain KRE1, hits give low values 0.984 and 0.987 | S. cerevisiae deletion strains, locus YNR049C, strain mso1, hits give low values 0.984 | S. cerevisiae deletion strains, locus YNR052C, strain pop2, hits give low values 0.975 | S. cerevisiae deletion strains, locus YOL006C, strain TOP1, hits give low values 0.986 | S. cerevisiae deletion strains, locus YOL012C, strain htz1 0.878 | S. cerevisiae deletion strains, locus YOL147C, strain pex11, hits give low values 0.962 | S. cerevisiae deletion strains, locus YOR001W, strain rrp6, hits give low values 0.995 | S. cerevisiae deletion strains, locus YOR061W, strain CKA2, hits give low values 0.995 | S. cerevisiae deletion strains, locus YOR069W, strain VPS5, hits give low values 0.989 | S. cerevisiae deletion strains, locus YOR070C, strain gyp1, hits give low values 0.993 | S. cerevisiae deletion strains, locus YOR080W, strain dia2, hits give low values 0.984 | S. cerevisiae deletion strains, locus YOR083W, strain WHI5 (second series), hits give low values 0.989 | S. cerevisiae deletion strains, locus YOR083W, strain WHI5, hits give low values 1.01 | S. cerevisiae deletion strains, locus YOR106W, strain vam3, hits give low values 0.996 | S. cerevisiae deletion strains, locus YOR136W, strain idh2, hits give low values 0.954 | S. cerevisiae deletion strains, locus YOR144C, strain elg1, hits give low values 0.965 | S. cerevisiae deletion strains, locus YOR184W, strain ser1, hits give low values 0.955 | S. cerevisiae deletion strains, locus YOR265W, strain rbl2, hits give low values 0.991 | S. cerevisiae deletion strains, locus YOR270C, strain vph1, hits give low values 0.998 | S. cerevisiae deletion strains, locus YOR290C, strain snf2, hits give low values 0.923 | S. cerevisiae deletion strains, locus YOR316C, strain cot1, hits give low values 0.977 | S. cerevisiae deletion strains, locus YPL051W, strain arl3, hits give low values 0.987 | S. cerevisiae deletion strains, locus YPL055C, strain LGE1, hits give low values 0.976 | S. cerevisiae deletion strains, locus YPL078C, strain atp4, hits give low values 0.994 | S. cerevisiae deletion strains, locus YPL106C, strain sse1, hits give low values 0.976 | S. cerevisiae deletion strains, locus YPL240C, strain hsp82, hits give low values 0.983 | S. cerevisiae deletion strains, locus YPL241C, strain CIN2, hits give low values 0.954 and 1.01 | S. cerevisiae deletion strains, locus YPR119W, strain clb2, hits give low values 0.967 | S. cerevisiae deletion strains, locus YPR141C, strain kar3, hits give low values 0.977 | S. cerevisiae deletion strains, locus YPR163C, strain tif3, hits give low values 0.969 | S. cerevisiae deletion strains, locus YPR167C, strain met16, hits give low values 0.982 | S. cerevisiae deletion strains, strain wtn01, hits give low values 0.98 | S. cerevisiae strains, strain wild type, hits give low values 0.981
